The campaign covered roughly 1,400 compounds. About 560 (40%) were called active. The set was probably picked from earlier hits. This is one part of the list. Values without a mark were called inactive.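 How the source made its calls: active means mean inhibition over duplicate tests at 10 µM above 50%; inactive means the rest.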

The assay in a line: ASC/caspase-1 reporter retest in S. cerevisiae at one dose, specificity check for NALP1 project (AID 488857). The settings on record: S. cerevisiae ASC/Caspase-1, beta-galactosidase luminescence, 24 h; at 10 µM; stronger effect = higher value.
Take `Cc1cc2ccccn2c1C(C[N+](=O)[O-])c1ccc(N(C)C)cc1` (centres undefined): the inhibition was 21.9%.

As to `O=C1/C(=C/c2ccccc2)CCCc2ccccc21`, the inhibition was 72.1% (active). For `CSC1=N/C(=C\c2cccnc2)C(=O)N1c1ccccc1`, the inhibition was 37.9%. Turning to `Cc1cccc(/C(N)=N/OC(=O)c2ccc3c(c2)OCO3)c1`, the inhibition is 55.8% (active).

`N#CC(C#N)=C(Nc1ccc(F)cc1)SCc1cccc(Br)c1`: the inhibition is 83.2% (active).

As to `CS/C(=N\S(=O)(=O)c1cccs1)Nc1ccc(Br)cc1F`, the inhibition was 68.3% (active).

Regarding `OC(CNCCC1C=Nc2ccccc21)Cn1c2ccc(Cl)cc2c2cc(Cl)ccc21` (centres undefined), the inhibition is 53.8% (active). Take `Cc1ccccc1N(CC(=O)N/N=C/c1ccccc1Cl)C(=O)c1ccccc1`: the inhibition is 35.8%. In the case of `Cc1ccc(Cl)cc1N1CCN(S(C)(=O)=O)CC1`, the inhibition is 33.1%. Take `C1=CC2CC1CC2CN1CCN(Cc2ccccc2)CC1` (centres undefined): the inhibition is 48.8%.

Turning to `O=S(=O)(/C=C/c1ccccc1)NC1CCCCCCC1`, the inhibition was 66.8% (active).

Take `CCOC(=O)c1nnc(-c2ccc(C)cc2)nc1Sc1ccc(Cl)cc1`: the inhibition was 29.1%. With `CN(C)S(=O)(=O)c1cccc2c1C(=O)c1ccccc1C2=O` the figure was 44.5%; with `CC(/C=N/NC(=O)CCn1nnc2ccccc21)=C\c1ccccc1`, 42.8%; with `COc1ccc(NC(=O)N2CCC(CO)(CC3CCCCO3)CC2)c(OC)c1` (centres undefined), 40.4%.

Turning to `C=CCNC(=S)N/N=C(\C)c1ccccn1`, the inhibition is 90.2% (active). Consider `CC(/C=N/NC(=O)c1c(Br)cnn1C)=C\c1ccccc1`, for which the inhibition is 56.6% (active).

Consider `O=C(COC(=O)c1ccc(-c2ccc([N+](=O)[O-])cc2)o1)NC(=O)NC1CCCCC1`, for which the inhibition was 46.6%.

Turning to `O=[N+]([O-])/C(C(=C(Cl)Cl)N1CCN(Cc2ccccc2)CC1)=C1\NCCN1Cc1ccc(Cl)nc1`, the inhibition was 41.5%.

Consider `O=C(Nc1ccc2oc(-c3ccccc3)nc2c1)c1ccco1`, for which the inhibition is 96.3% (active).

Take `CCCCCCOc1ccc(/C(C)=N/NC2=NCCN2)cc1`: the inhibition is 80.3% (active).

In the case of `CCCCCCOc1ccc(OC(=O)c2ccncc2)cc1`, the inhibition was 14.7%. As for `COc1cccc(OCc2ccc(C(=O)NCC3CCCO3)cc2)c1` (centres undefined), the inhibition is 48.8%. Consider `O=C(/C=N/O)Nc1cccnc1`, for which the inhibition was 41.3%. Regarding `CCOc1ccccc1N/C=C(\C#N)c1nc2ccccc2n1C`, the inhibition is 26.1%. With `CCOC(=O)C1CCN(C(=O)c2cc3cc4cc(OC)ccc4nc3o2)CC1` the figure was 52% (active).

Take `O=C(Nc1ccc2c(c1)CCC2)c1ccccc1`: the inhibition is 71.7% (active). Consider `Cc1cccc(/C(N)=N/OC(=O)c2cccc3ccccc23)c1`, for which the inhibition was 52.9% (active). With `Cn1cc(S(=O)(=O)N2CCN(c3cccc(C(F)(F)F)c3)CC2)c(=O)n(C)c1=O`, the inhibition was 33.4%. With `O=C(O)c1ccc(S(=O)(=O)/N=C2\C=C(Nc3ccccc3F)C(=O)c3ccccc32)cc1` the figure was 100% (active). Take `O=C(/C=C/c1c[nH]c2ccccc12)c1ccccc1`: the inhibition is 86.5% (active). Turning to `CCOC(=O)c1ccc(N2C(=O)CC(N3CCCC(C)C3)C2=O)cc1` (centres undefined), the inhibition is 49.7%.

Take `Cc1cc(C=C2C(=O)c3ccccc3C2=O)c(C)n1C`: the inhibition is 37.7%.

For `Cn1c(SCC(=O)NC(c2ccccc2)c2ccccc2)nnc1-c1cccs1`, the inhibition is 35.6%. Take `O=C(CON=C1c2ccccc2-c2ccccc21)NC12CC3CC(CC(C3)C1)C2`: the inhibition is 33%.

As to `COc1ccc(Nc2ccnc(Nc3ccc(OC)cc3)n2)cc1`, the inhibition was 64.2% (active).

In the case of `Cc1ccsc1/C=N/n1c(-c2ccccn2)n[nH]c1=S`, the inhibition is 54.9% (active). As to `CCN(CC)c1ccc(N=Cc2ccc([N+](=O)[O-])o2)cc1`, the inhibition was 69.8% (active). For the compound `Cc1cc(C)c(S(=O)(=O)Nc2cc(SCC(=O)O)c(O)c3ccccc23)cc1C`, the inhibition was 17.9%. For the compound `COC(=O)c1ccc(NC(=O)C(=O)N2CCCC2)cc1`, the inhibition was 52.5% (active). With `CSc1ccccc1NC(=O)Nc1ccccc1Cl` the figure was 49.8%; with `NC(=O)c1ncc(C(F)(F)F)cc1Oc1ccc(C(F)(F)F)cc1`, 42.5%; with `C/C(=N\NC(=O)Cc1csc(N2CCOCC2)n1)c1ccccc1`, 29.2%. With `CCOc1nnc(C)c2c(C)n(-c3cccc(Cl)c3)nc12` the figure was 28.1%. As to `CNc1ccccc(-c2ccc3ccccc3n2)c1=O`, the inhibition is 39.4%. As to `O=C(O)c1cccnc1C(=O)N1CCc2c([nH]c3ccccc23)C1C(F)(F)F` (centres undefined), the inhibition is 18.5%. Regarding `CC(NC(=O)Nn1cnnc1)(C(F)(F)F)C(F)(F)F`, the inhibition was 26.3%. As to `CC1CCC2C(=O)N(c3ccc(C(=O)Oc4cccc5cccnc45)cc3)C(=O)C2C1` (centres undefined), the inhibition is 44.9%. On to `N#CC1(C#N)CC(C=O)=C(N)C1(C#N)CC(=O)C12CC3CC(CC(C3)C1)C2` (centres undefined), for which the inhibition was 35.1%. On to `C=CCc1ccc(OCCCOc2ccc(C)cc2OC)c(OC)c1`, for which the inhibition was 31.8%. Turning to `O=C(NC1CCCCC1)c1noc2c1CCCCC2`, the inhibition is 71.2% (active). For `CN1c2ccccc2Sc2cc(N)ccc21`, the inhibition was 87.7% (active). `O=C(NCc1ccc(F)cc1)c1cc(-c2ccco2)on1`: the inhibition is 52.4% (active). With `COc1cccc(CN(C)CC(=O)Nc2cccc(S(N)(=O)=O)c2)c1OC` the figure was 32.5%. Turning to `COc1ccc2c(c1)O/C(=C\c1sccc1C)C2=O`, the inhibition is 66.5% (active).

With `CC(C)c1ccc(-c2c(C#N)c(N)nc3c2CCCCC3)cc1`, the inhibition is 23.8%. With `O=S(=O)(Nc1ccc(Oc2ncccn2)c(Cl)c1)c1ccc(F)cc1` the figure was 32.6%; with `O=C(CN1C(=O)C2C3C=CC(C3)C2C1=O)NCCc1ccccc1` (centres undefined), 23.8%. Consider `CC(C)C(C)NC(=O)COc1ccc(S(=O)(=O)N2CCOCC2)cc1[N+](=O)[O-]` (centres undefined), for which the inhibition was 12.2%. With `CCOCCCNCc1ccc(OCc2ccccc2Cl)cc1`, the inhibition is 45.9%.

On to `COc1ccc2cc(C(C)c3nc4ccccc4c(=O)n3N)ccc2c1` (centres undefined), for which the inhibition is 59.4% (active). With `O=C1O/C(=C/c2ccccc2)c2ccccc21`, the inhibition is 78.5% (active). Turning to `O=c1c(Br)c(N2CCCC2)cnn1-c1ccccc1`, the inhibition is 64.9% (active). Take `CC1=C(C(=O)Nc2ccc(Cl)cc2)C(c2ccco2)NC(=O)N1` (centres undefined): the inhibition was 15.8%. As for `O=C(NCCc1csc(-c2ccccc2)n1)c1ccc(Br)o1`, the inhibition was 62.4% (active). Turning to `Cc1ccc(/C(COc2ccccc2O)=N\O)cc1`, the inhibition is 47.8%. Regarding `CCN(C(=O)c1ccco1)c1nnc(-c2ccc(OC)cc2)s1`, the inhibition was 51% (active). Take `COc1ccccc1OCC(=O)NCCSCc1ccccc1Cl`: the inhibition was 65.5% (active). As for `CC1CCc2nc3sc4c(c3c(N)c2C1)CCCC4` (centres undefined), the inhibition was 93.2% (active). Take `COc1ccc(C2=C/C(=C/c3cccnc3)C(=O)O2)cc1OC`: the inhibition was 28.8%. Consider `CSc1nnc(-c2cc3c(s2)-c2ccccc2CC3)o1`, for which the inhibition is 46.8%. Consider `COc1cccc(N2C(=O)C(O)=C(C(C)=O)C2c2ccc(OC)c(OC)c2)c1` (centres undefined), for which the inhibition was 31%. With `O=S(=O)(CC(CN1CCCC1)N1CCCC1)c1ccc2ccccc2c1` (centres undefined), the inhibition was 30.2%. Regarding `Cc1ccc(C(=O)/C=C\C(=O)c2ccc(C)cc2)cc1`, the inhibition was 44.1%. `Cc1c(C)c2cc(Cl)c(O)c(CN3CCCCC3)c2oc1=O`: the inhibition was 35.6%. With `CCN1CCN(Cc2cccc(Oc3ccccc3)c2)CC1` the figure was 40%.

Take `CSCCNC(C)=O`: the inhibition is 17%. Take `CCCc1cc(C(=O)Nc2cccc(Cl)c2)no1`: the inhibition was 81.6% (active).

As to `N#C/C(=C\c1ccc([N+](=O)[O-])o1)c1nc2ccccc2[nH]1`, the inhibition was 20.7%.

Consider `Cc1cc(C)c([C@@H]2C[C@H]3CN(C4CCCC4)C(=O)[C@]34CCCN24)c(-n2cccn2)c1`, for which the inhibition was 36.2%. For the compound `CC(C)C(=O)c1cc2c(cc1NC(=O)Nc1cccc3ccccc13)OCCO2`, the inhibition is 49.3%. Take `Cc1cc(N/N=C/c2cccc(Cl)c2)nc(NCc2ccccc2)n1`: the inhibition was 55.9% (active). With `CC(C)(C)C(=O)NC1CCN(S(=O)(=O)c2ccc(C(F)(F)F)cc2)CC1` the figure was 23.1%; with `Clc1ccc(OCCOCCN2CCc3ccccc3C2)c(Cl)c1`, 58.2% (active). For the compound `COC(=O)c1ccc(NC(=O)CN2C(=O)CNC2=O)cc1`, the inhibition was 30.4%. With `Cc1cccc(NC(=O)c2ccc(C3SCC(=O)N3CCc3ccccc3)cc2)c1C` (centres undefined) the figure was 60.8% (active); with `Cc1cc2ccccc2n1CCNCc1c(C(=O)N2CCOCC2)nc2ccccn12`, 21.8%.

On to `CCOC(=O)C1=Nc2ccccc2C1=[N+]=[N-]`, for which the inhibition is 46%. As for `CC1CCN(CCOc2cccc(Br)c2)CC1`, the inhibition is 43.1%. For the compound `CCCCNC(=O)C(=O)N/N=C/c1cccc(Br)c1`, the inhibition is 37.1%.

Turning to `O=C(NCCN1C(=O)S/C(=C\c2cccnc2)C1=O)c1cccc(OC(F)F)c1`, the inhibition is 45.1%.

In the case of `Cc1cc(C)c(S(=O)(=O)N(CC(=O)O)CC(=O)O)c(C)c1`, the inhibition was 46%.

Turning to `CCOC(=O)C(=O)NNc1ccc(Cl)cc1`, the inhibition was 42.9%. On to `Oc1c(Cl)cc(Cl)c(Cl)c1Cc1c(O)c(Cl)cc(Cl)c1Cl`, for which the inhibition is 98.4% (active). For the compound `O=C(Nc1cccc(-c2nc3ncccc3o2)c1)c1cc2ccccc2o1`, the inhibition was 61.8% (active). As for `CCOC(=O)c1[nH]c2ccc(Br)cc2c1NC(=O)CCN1CCC(C)CC1`, the inhibition is 40%. Regarding `Cc1ccc(OCCCCN(C)Cc2ccccc2)c(Br)c1`, the inhibition is 54.8% (active). Take `Cc1cc(C)cc(C(=O)OCC(=O)NCCNC(=O)COC(=O)c2cc(C)cc(C)c2)c1`: the inhibition was 23.8%. Take `CCCCCOc1ccc(Br)cc1/C(C)=N/NC1=NCCN1`: the inhibition was 78.4% (active).

For orientation: inhibition means the drop in the measured response relative to a control, in per cent.

The values are drawn from PubChem BioAssay AID488857 (Sanford-Burnham Center for Chemical Genomics, 2010).
